Laboratory results published in PubChem BioAssay (NCATS).
Inconclusive results are not listed. Entries that show only a call come without a potency. Calls of active or inactive are those of the source. The call rests on the fitted dose curve; in most records, active means well fitted cell-killing curve with a large enough effect; inconclusive means small, poorly fitted or top-dose-only effect; inactive means no such curve, though single readings can be large or run the other way.
Potency means the concentration at half of the fitted maximal effect.

Assay: qHTS of pediatric cancer cell lines to identify multiple opportunities for drug repurposing: Primary screen for LAN-5 cells (AID 1347100)
Conditions: LAN-5 neuroblastoma viability, CellTiter-Glo luminescence, 48 h; series mostly up to 46 µM
Description: Drug repurposing or repositioning has been offered as a strategy for drug development in oncology programs. This approach has special potential for childhood cancers and other rare or orphan diseases, where the expected return on new drug development has been a disincentive to pharmaceuticals.
In this project we exploit the poly-pharmacology of drugs to discover new indications via phenotypic screening of a panel of 19 well-characterized cell lines derived from solid tumors seen in children and adolescents. The goal is to identify approved drugs with previously unrecognized anticancer properties that has the potential to reveal new mechanisms and biological processes involved in carcinogenesis or drug resistance. We employed a titration-based paradigm (quantitative high-throughput screening or qHTS), where all compounds were tested at multiple concentrations for their effect on cell viability. Concentration-response curves (CRCs) were derived directly from the primary screen, and both potency and efficacy values were used to identify compounds with robust bioactivity profiles. We screened the NIH Chemical Genomics Center (NCGC) Pharmaceutical Collection (NPC) and Mechanism Interrogation Plate (MIPE) small molecule collections of approved and investigational compounds against these cell lines; and measured metabolically active cells after 48 hours of compound treatment as a proxy for cell viability.
Assay Submitter: Nathalia J. Martinez, National Center for Advancing Translational Sciences, National Institutes of Health, Rockville, MD, USA; email: natalia.martinez@nih.gov
[1] Shen, M et al. Quantitative high-throughput phenotypic screening of pediatric cancer cell lines identifies multiple opportunities for drug repurposing. Oncotarget 2017 Dec 19;9(4):4758-4772. PMID 29435139.
The cells were obtained from University of North Carolina (UNC), Pediatric Preclinical Testing Program (PPT), and Coriell Institute (CI).
qHTS cell viability assay:
Cells were assayed in growth media at a density of 500-1,000 cells/well. Five microliters of cells were dispensed into 1,536-well, white, solid-bottom, TC-treated plates (Greiner Bio One) using a multidrop dispenser and incubated at 37 degrees C, 5% CO2, under a humidified atmosphere for 5 hours. Twenty-three nanoliters of compounds and controls (neutral control DMSO or positive control bortezomib at final concentration of 2.3 µM) were subsequently transferred by Kalypsys pintool. For primary screens, the MIPE collection was tested at 11-point dilutions (final concentrations range from 0.78 nM to 46 µM) and the NPC collection at 8-point dilutions (final concentrations range from 0.59 nM to 46 µM). Compounds tested in follow-up screens were assayed at 11-point dilutions. Cells were incubated for 48 hours, followed by addition of 3 µL of CellTiter-Glo (Promega). After a 15 min incubation at room temperature, samples were analyzed for luminescence intensity using a ViewLux High-throughput CCD imager equipped with clear filters.
In the case of `O=C(O)c1ccc(S(=O)(=O)N(Cl)Cl)cc1`, the Potency was “inactive”. With `NS(=O)(=O)c1ccc(Cl)c(S(N)(=O)=O)c1` the Potency was “inactive”. In the case of `NS(=O)(=O)c1cc(C(=O)O)cc(N2CCCC2)c1Oc1ccccc1`, the Potency was “inactive”. With `CCCCN=C(N)N=C(N)N` the Potency was “inactive”. In the case of `CCOc1ccccc1OCCN[C@H](C)Cc1ccc(OC)c(S(N)(=O)=O)c1`, the Potency was “inactive”. With `O=C1OC(CN2CCOCC2)CN1/N=C/c1ccc([N+](=O)[O-])o1` (stereo not given) the Potency was “inactive”. With `C=CCN1CCc2nc(N)sc2CC1` the Potency was “inactive”. With `CCOC(=O)c1ccc(N)cc1` the Potency was “inactive”. With `CCC(CC)(CC(=O)Nc1cccc(/C=C/c2nc(C3CCC3)cs2)c1)C(=O)O` the Potency was “inactive”. In the case of `CCNC(=O)/C=C/c1cccc(Br)c1`, the Potency was “inactive”. In the case of `C#C[C@]1(O)CC[C@H]2[C@@H]3CCC4=CC(=O)CC[C@@H]4[C@H]3CC[C@@]21CC`, the Potency was “inactive”. For `CCCc1ncc(C[n+]2ccccc2C)c(N)n1`, the Potency was “inactive”. With `CC(=O)O[C@H]1C[C@@H]2CC[C@@H]3[C@H](CC[C@@]4(C)[C@H]3C[C@H]([N+]3(C)CCCCC3)[C@@H]4OC(C)=O)[C@@]2(C)C[C@@H]1N1CCCCC1` the Potency was “inactive”. In the case of `O=C(CN1CCN(Cc2ccc3c(c2)OCO3)CC1)N1c2ccccc2Sc2ccccc21`, the Potency was “inactive”. In the case of `CC(=O)Nc1ccc(OC(=O)c2ccccc2OC(C)=O)cc1`, the Potency was “inactive”. For `NCc1ccccc1Sc1ccccc1CO`, the Potency was “inactive”. For `O=C(NCCc1c[nH]c2ccccc12)c1cccnc1`, the Potency was “inactive”. For `CCCCCCCCCCC[C@@H](C[C@@H]1OC(=O)[C@H]1CCCCCC)OC(=O)[C@H](CC(C)C)NC=O`, the Potency was “inactive”. In the case of `Cc1cc(-c2ccccc2)nnc1NCCN1CCOCC1`, the Potency was “inactive”. In the case of `CCNC(=O)NCc1cccc(Cl)c1`, the Potency was “inactive”. For `CNCCc1ccccn1`, the Potency was “inactive”. In the case of `C#C[C@]1(O)CC[C@H]2[C@@H]3CCc4cc(OC)ccc4[C@H]3CC[C@@]21C`, the Potency was “inactive”. In the case of `CCOC(=O)[C@H](CCc1ccccc1)N[C@@H](C)C(=O)N1[C@H](C(=O)O)C[C@@H]2CCC[C@@H]21`, the Potency was “inactive”. For `CC(C)(Cc1c[nH]c2ccccc12)NCC(O)COc1ccccc1C#N` (stereo not given), the Potency was “inactive”. In the case of `COC(=O)C(c1ccccc1Cl)N1CCc2sccc2C1` (stereo not given), the Potency was “inactive”. With `CCN(CC)CCNC(=O)COc1ccc(OC)cc1` the Potency was “inactive”. For `CCCCCCCC/C=C\CCCCCCCCN`, the Potency was “inactive”. With `OCc1ccccn1` the Potency was “inactive”. With `NC(=O)c1ccccc1O` the Potency was “inactive”. For `CCN(CC)CCOc1ccccc1C(=O)CCc1ccccc1`, the Potency was “inactive”. In the case of `CCCCC(CC)CN1CN(CC(CC)CCCC)CC(C)(N)C1` (stereo not given), the Potency was “inactive”. With `CCCCCCCCCCCCCC[N+](C)(C)Cc1ccccc1` the Potency was 21.1 µM (active). In the case of `COc1cc(N)c(Cl)cc1C(=O)NC1CCN(Cc2ccccc2)CC1`, the Potency was “inactive”. In the case of `Cc1ccc(-c2ncc(Cl)cc2-c2ccc(S(C)(=O)=O)cc2)cn1`, the Potency was “inactive”. With `FC1(F)C(F)(F)C(F)(F)C2(F)C(F)(F)C(F)(F)C(F)(F)C(F)(F)C2(F)C1(F)F` (stereo not given) the Potency was “inactive”. With `O=C1C(CCS(=O)c2ccccc2)C(=O)N(c2ccccc2)N1c1ccccc1` (stereo not given) the Potency was “inactive”. In the case of `COc1ccc(CCN(C)CCCN2CCc3cc(OC)c(OC)cc3CC2=O)cc1OC`, the Potency was “inactive”. For `O=C(c1ccc(F)cc1)C1CCN(CCn2c(=S)[nH]c3ccccc3c2=O)CC1`, the Potency was “inactive”. With `Cc1cn([C@H]2C[C@H](F)[C@@H](CO)O2)c(=O)[nH]c1=O` the Potency was “inactive”. In the case of `CCO[C@@H]1O[C@H](C(COCc2ccccc2)OCc2ccccc2)[C@H](OCc2ccccc2)[C@H]1O` (stereo not given in full), the Potency was “inactive”.
